# Results taken from article PMC4336329 (PLoS ONE, 2015).
# The campaign covered roughly 310,000 compounds. About 14,000 (4.5%) showed an effect of 50% or more. The effect is printed as a negative number. Only a selection was taken, and strong results are over-represented in it overall.
# Biological target: human ether-à-go-go-related gene (hERG) potassium channel (human, UniProt Q12809)
# Test: primary screen, population patch clamp on CHO cells stably expressing hERG; higher = less effect of the substance
# 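Further: peak tail current of the secondary pulse compared with the same well before compound.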
# Chain of human ether-à-go-go-related gene (hERG) potassium channel (Q12809 whole entry, looked up): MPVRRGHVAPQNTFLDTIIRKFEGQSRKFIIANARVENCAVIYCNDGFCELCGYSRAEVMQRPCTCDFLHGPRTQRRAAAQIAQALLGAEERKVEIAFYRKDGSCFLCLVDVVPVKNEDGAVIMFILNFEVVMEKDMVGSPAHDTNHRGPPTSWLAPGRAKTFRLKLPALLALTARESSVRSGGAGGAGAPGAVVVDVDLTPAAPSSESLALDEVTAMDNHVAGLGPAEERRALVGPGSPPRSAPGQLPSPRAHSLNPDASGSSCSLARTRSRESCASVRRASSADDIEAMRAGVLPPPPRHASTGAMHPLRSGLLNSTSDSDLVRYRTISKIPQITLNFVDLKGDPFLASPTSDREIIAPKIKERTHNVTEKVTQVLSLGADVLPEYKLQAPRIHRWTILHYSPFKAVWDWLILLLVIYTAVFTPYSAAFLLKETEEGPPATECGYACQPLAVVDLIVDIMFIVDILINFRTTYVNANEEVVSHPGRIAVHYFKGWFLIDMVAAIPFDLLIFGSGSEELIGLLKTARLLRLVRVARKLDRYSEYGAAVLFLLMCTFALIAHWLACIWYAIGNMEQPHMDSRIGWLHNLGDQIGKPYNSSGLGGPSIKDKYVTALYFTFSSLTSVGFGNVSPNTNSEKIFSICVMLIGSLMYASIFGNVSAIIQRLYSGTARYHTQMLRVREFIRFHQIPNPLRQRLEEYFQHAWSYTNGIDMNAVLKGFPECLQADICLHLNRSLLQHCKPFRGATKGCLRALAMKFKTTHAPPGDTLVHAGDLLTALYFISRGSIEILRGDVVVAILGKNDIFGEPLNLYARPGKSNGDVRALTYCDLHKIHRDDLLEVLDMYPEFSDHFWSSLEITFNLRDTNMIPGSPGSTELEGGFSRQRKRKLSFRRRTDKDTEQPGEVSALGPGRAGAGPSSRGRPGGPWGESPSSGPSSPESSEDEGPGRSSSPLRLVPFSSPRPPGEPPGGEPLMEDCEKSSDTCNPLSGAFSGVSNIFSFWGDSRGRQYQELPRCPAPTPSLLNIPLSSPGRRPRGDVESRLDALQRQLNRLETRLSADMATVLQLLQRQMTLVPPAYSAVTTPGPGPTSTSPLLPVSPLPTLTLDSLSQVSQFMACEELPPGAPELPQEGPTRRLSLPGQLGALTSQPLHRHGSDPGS
row,SMILES,"hERG current change (%, negative = inhibition) at 10uM"
1,Cc1cc(C)n(-c2nc(NCCCN(C)C)c3c4c(sc3n2)COC(C)(C)C4)n1,-14.1%
2,COc1ccc(OC)c(NC(=O)CSc2nc3ccccc3c(=O)n2CCNC(C)=O)c1,-2.83%
3,NNC(=O)CNC(c1ccccc1)c1cc(Br)ccc1NC(=O)CCN1CCOCC1 (stereo not drawn),3.67%
4,Cc1ccccc1Nc1nc(N)nc(COC(=O)CCS(=O)(=O)c2ccccc2)n1,-14.4%
5,CCc1ccc(Nc2nc(C)cc(C)n2)cc1.Cl,-1.21%
6,CC1CCc2c(sc3nc(C4CC4)nc(N4CCN(C(=O)c5ccco5)CC4)c23)C1 (stereo not drawn),-19.2%
7,CCOC(=O)C1CCCN(C(=O)c2ccc(Cn3c(=S)[nH]c4cc(C(=O)OC)ccc4c3=O)cc2)C1 (stereo not drawn),10.6%
8,Cc1cc(=O)oc2cc(OCC(=O)N3C[C@H]4C[C@@H](C3)c3cccc(=O)n3C4)ccc12,1.52%
9,O=C(N/N=C/c1ccncc1)NC12CC3CC(CC(C3)C1)C2,-26.6%
10,CCN1CCN(S(=O)(=O)c2ccc(Cl)c(C(=O)N(C)Cc3ccccc3)c2)CC1,-28.8%
11,Cc1cc(S(=O)(=O)N2CCCC(N(C)CCc3ccccn3)C2)c(C)cc1Cl (stereo not drawn),-71.6%
12,COc1cc(OC)c(OC)cc1CNCCc1ccc(OC)c(OC)c1,-6.55%
13,Cc1ccc(C(OCCN(C)C)c2cccc(C(F)(F)F)c2)cc1.O=C(O)/C=C\C(=O)O (stereo not drawn),-58.6%
14,Cc1ccc(S(=O)(=O)N2CCN(Cc3nc4ccccc4n3C)CC2)cc1,-53.5%
15,CCCCOc1ccc(C(=O)N2CCN(CC(=O)Nc3ccc(C)cc3)CC2)cc1OC,-47.1%
16,CCCc1n[nH]c(=O)c2c1nnn2Cc1ccccc1,4.86%
17,O=[N+]([O-])/C=C1/NCCN1Cc1ccc(Cl)nc1,-1.96%
18,CC(Sc1ccc(S(=O)(=O)N2CCOCC2)cn1)C(=O)Nc1ccc(Cl)cc1Cl (stereo not drawn),-56.1%
19,COc1ccccc1CCn1c(N)cc(=O)[nH]c1=O,18.4%
20,CC(=O)c1ccc(N2CCN(CC(=O)N(C3CC3)C3CCS(=O)(=O)C3)CC2)c(F)c1 (stereo not drawn),-12%
21,O=C(COc1ccc([N+](=O)[O-])cc1)N(Cc1ccccc1)Cc1ccccc1,-41.5%
22,O=C(/C=C/c1cccs1)NCc1ccccc1,-2.08%
23,COc1ccc(N(CC(=O)NCC2CCCO2)S(=O)(=O)c2ccc(C)cc2)cc1OC (stereo not drawn),-3.96%
24,O=C(CNC(=O)c1ccccc1)OCc1cccc(Br)c1,-17.8%
25,COc1ccc(C(=O)N2CCN(CCc3ccccn3)CC2)cc1.Cl,-77.3%
26,Cc1ccc(-c2c[n+](Cc3ccc(Cl)cc3)c3n2CCC3)cc1.[Cl-],-41.6%
27,CCc1ccc(NC(=O)CSc2ccc(-c3ccco3)nn2)cc1,-16.6%

row,SMILES,"hERG current change (%, negative = inhibition) at 10uM"
1,O=C1CCCC/C1=C/NCc1ccc(F)cc1,6.07%
2,O=C(N/C(=C\c1ccco1)C(=O)N1CCCC(CO)C1)c1ccccc1 (stereo not drawn),15.6%
3,COCc1ccc(CN2CCc3c([nH]c4ccccc34)C2C(C)(C)C)o1 (stereo not drawn),7.25%
4,Cc1ccc(S(=O)(=O)N2CCN(C(=O)c3ccc(N4CCCC4)c([N+](=O)[O-])c3)CC2)cc1,-18.1%
5,CCC(CC)C(=O)N1N=C(c2ccc(NS(C)(=O)=O)cc2)CC1c1ccc(C)cc1 (stereo not drawn),-7.85%
6,O=C(O)c1ccc(CS(=O)(=O)c2c(Cl)cccc2Cl)o1,19%
7,COc1ccc(C(=O)N2CCc3cc(OC)c(OC)cc3C2c2ccc(OC)c(OC)c2)cc1OC (stereo not drawn),1.43%
8,O=C(NCCN1CCOCC1)[C@H](Cc1ccccc1)N1C(=O)c2ccccc2C1=O,-2.06%
9,CN(C)CCCNc1c2ccccc2nc2ccccc12,-28.8%
10,CC12CCC(C(=O)N3CCCCCC3)(OC1=O)C2(C)C (stereo not drawn),13.1%
11,O=C(OC(C(=O)NC1CCCC1)c1ccccn1)c1cccs1 (stereo not drawn),-3.4%
12,CN1CCN(S(=O)(=O)c2ccc(CNC(=O)c3ccccc3)s2)CC1,23.1%
13,COc1ccc(CNCC(O)(c2ccccc2)c2ccccc2)cc1OC,-60%
14,COc1ccc2nc(NC(=O)C3CC(=O)N(c4ccccc4)C3)sc2c1 (stereo not drawn),-51.7%
15,O=C(Nc1cccc(Cl)c1)c1nc[nH]c1C(=O)N1CCc2ccccc2C1,-15.6%
16,COc1ccccc1OCc1cc(C(=O)N2CCCC(OCc3cccnc3)C2)no1 (stereo not drawn),-22%
17,Cc1cccc(-n2nnnc2SCC(=O)NCC2(N3CCOCC3)CCCCC2)c1C,-57.9%
18,CCCn1cc(SCC(=O)NCC2CCCO2)c2ccccc21 (stereo not drawn),4.17%
19,CCOc1ccccc1NC(=O)N1CCC(c2nc3ccc(C)cc3[nH]2)CC1,-55.5%
20,COc1ccc(NC(=O)N2CCC(Cc3ccccc3)CC2)cc1,-3.45%
21,O=C1c2cccc3c([N+](=O)[O-])ccc(c23)C(=O)N1c1ccc(Cl)cn1,0.201%
22,OCCOCCn1c(C(CO)Nc2nc(-c3cccc(Br)c3)cs2)nc2ccccc21 (stereo not drawn),-12.5%
23,S=C(Nc1ccc(Cl)cc1)N(CCCN1CCOCC1)Cc1ccco1,-26%
24,CCc1ccc(N(C(C)=O)C2C=CS(=O)(=O)C2)cc1 (stereo not drawn),-6.3%
25,CCCC(=O)N1CCCC(C(=O)c2ccc(OC)c(OC)c2)C1 (stereo not drawn),12.7%
26,CC(=O)c1ccc(S(=O)(=O)N2CCN(C(=O)c3ccc(-n4cncn4)c([N+](=O)[O-])c3)CC2)cc1,-19.7%
27,Cc1cc(C)nc(NC(=O)CSc2ccccn2)n1,1.08%
